Test results reported in the supplement of paper PMC10849652.
The full data set covers some 7,900 targets. This sample favours those with a hit. About 0.6% of all pairs of compound and target were hits.

These targets were tested with O=C(O)c1ccc2c(c1)nc(Nc1cccc(Cl)c1)c1ccncc12 [silmitasertib] (assay: log2 fold change, soluble protein after heating vs DMSO (PISA); higher = thermal stabilisation; K562 cells, 10 uM, 30 min; active = over 0.2 and 3.5 SD of the protein, either way, in both replicates (recomputed)).
How it was run: (§1)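 K562 cells at 2×10^6 cells/mL were given 10 μM compound for 30 min. Aliquots then went through 3 min of heating across 48°C-58°C, were pooled, and were extracted in PBS with 0.5% NP-40 at 4°C, and the supernatant after 21,000xg for 90 min was quantified by TMTpro 16plex LC-MS/MS with channel sums equalised. Thermal stability relative to control samples, from duplicates, is given as log2 fold change.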

Sequence of UniProt Q8N108 (Q8N108 whole entry, looked up): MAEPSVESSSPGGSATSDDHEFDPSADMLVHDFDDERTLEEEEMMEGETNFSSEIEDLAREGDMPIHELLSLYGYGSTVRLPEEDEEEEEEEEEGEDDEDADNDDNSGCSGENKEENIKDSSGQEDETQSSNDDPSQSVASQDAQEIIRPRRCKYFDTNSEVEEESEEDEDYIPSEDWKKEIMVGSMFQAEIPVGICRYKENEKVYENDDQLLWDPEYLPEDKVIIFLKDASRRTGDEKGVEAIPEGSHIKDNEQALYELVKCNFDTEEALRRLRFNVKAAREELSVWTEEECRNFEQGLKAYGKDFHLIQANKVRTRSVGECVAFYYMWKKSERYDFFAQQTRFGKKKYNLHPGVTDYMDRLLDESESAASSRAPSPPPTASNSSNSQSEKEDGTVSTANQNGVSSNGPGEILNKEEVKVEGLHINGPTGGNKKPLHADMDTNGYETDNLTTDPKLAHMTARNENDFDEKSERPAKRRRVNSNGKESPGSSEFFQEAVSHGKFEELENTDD
Sequence of UniProt P23368 (P23368 whole entry, looked up): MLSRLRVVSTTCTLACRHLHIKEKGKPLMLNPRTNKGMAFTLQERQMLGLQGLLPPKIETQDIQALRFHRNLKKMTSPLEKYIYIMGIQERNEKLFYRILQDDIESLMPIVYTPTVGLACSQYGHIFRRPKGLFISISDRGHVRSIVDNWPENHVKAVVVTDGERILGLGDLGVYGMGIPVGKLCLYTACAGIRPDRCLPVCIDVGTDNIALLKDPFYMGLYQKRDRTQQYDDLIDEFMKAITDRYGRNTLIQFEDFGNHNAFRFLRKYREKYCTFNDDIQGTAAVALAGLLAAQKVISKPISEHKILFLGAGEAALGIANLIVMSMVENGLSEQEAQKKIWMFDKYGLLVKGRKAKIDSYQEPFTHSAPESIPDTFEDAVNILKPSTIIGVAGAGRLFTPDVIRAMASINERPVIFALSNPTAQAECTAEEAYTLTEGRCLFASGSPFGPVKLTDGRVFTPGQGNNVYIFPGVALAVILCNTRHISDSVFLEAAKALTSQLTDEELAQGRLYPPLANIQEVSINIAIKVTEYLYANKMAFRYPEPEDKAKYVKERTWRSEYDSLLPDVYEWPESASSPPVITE
Sequence of UniProt Q9NQG6 (Q9NQG6 whole entry, looked up): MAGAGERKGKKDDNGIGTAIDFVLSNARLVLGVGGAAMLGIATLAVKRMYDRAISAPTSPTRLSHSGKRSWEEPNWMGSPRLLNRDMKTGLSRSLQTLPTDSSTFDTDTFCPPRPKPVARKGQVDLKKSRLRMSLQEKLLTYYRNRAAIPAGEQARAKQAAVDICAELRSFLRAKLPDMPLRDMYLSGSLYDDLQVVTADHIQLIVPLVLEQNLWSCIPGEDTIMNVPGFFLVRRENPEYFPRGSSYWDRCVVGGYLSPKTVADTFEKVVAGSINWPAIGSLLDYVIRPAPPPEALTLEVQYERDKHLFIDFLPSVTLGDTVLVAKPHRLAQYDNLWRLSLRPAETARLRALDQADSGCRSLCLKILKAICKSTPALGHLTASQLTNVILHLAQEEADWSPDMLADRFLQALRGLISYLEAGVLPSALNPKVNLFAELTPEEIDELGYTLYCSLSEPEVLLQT
Sequence of UniProt Q86UP2 (Q86UP2 whole entry, looked up): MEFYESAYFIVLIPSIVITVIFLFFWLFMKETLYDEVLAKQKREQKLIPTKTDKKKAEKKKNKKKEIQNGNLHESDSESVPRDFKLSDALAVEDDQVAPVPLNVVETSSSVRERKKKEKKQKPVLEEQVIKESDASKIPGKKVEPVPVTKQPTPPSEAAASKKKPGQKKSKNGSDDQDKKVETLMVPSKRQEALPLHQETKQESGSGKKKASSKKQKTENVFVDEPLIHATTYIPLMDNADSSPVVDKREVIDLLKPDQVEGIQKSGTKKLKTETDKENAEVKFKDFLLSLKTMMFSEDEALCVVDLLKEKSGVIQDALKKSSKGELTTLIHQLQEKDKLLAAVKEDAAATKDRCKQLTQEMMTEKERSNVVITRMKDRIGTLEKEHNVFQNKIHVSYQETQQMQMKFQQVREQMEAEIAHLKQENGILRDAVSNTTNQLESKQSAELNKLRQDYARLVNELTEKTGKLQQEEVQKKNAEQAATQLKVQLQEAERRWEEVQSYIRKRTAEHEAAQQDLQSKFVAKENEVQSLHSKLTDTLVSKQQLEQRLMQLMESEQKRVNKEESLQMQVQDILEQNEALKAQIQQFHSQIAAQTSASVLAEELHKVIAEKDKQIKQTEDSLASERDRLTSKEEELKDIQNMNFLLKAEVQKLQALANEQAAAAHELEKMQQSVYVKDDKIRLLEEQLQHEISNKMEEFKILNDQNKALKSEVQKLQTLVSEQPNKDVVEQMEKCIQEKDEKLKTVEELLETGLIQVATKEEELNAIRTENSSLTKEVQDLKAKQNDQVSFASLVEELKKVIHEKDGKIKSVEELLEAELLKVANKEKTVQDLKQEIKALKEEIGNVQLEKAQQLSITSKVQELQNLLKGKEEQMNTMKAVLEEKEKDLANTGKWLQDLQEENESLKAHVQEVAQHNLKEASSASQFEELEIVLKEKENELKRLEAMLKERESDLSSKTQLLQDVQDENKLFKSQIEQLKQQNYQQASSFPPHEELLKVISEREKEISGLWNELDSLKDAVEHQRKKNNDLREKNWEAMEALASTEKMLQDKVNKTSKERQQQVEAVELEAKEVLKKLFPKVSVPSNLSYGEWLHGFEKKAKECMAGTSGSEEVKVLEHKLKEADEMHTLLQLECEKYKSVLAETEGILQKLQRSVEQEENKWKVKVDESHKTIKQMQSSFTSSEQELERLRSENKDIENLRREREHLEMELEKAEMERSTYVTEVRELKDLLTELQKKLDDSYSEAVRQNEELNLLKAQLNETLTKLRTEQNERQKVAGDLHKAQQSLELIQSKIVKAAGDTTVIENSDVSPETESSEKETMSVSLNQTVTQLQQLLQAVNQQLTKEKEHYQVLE
Sequence of UniProt Q13422 (Q13422 whole entry, looked up): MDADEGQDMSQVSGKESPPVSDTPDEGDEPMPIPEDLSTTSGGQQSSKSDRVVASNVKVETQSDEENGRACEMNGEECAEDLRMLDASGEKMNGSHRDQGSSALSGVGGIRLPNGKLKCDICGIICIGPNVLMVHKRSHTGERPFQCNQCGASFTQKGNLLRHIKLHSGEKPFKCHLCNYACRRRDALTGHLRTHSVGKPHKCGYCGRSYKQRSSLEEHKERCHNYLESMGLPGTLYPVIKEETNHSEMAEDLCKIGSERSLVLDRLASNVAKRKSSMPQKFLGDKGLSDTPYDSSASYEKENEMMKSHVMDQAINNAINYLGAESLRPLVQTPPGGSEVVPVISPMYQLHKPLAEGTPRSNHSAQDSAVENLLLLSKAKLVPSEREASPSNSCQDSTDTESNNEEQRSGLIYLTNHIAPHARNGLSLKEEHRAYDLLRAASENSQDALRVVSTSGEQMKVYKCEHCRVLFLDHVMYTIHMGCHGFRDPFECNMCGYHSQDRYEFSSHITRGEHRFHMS
Sequence of UniProt Q16891 (Q16891 whole entry, looked up): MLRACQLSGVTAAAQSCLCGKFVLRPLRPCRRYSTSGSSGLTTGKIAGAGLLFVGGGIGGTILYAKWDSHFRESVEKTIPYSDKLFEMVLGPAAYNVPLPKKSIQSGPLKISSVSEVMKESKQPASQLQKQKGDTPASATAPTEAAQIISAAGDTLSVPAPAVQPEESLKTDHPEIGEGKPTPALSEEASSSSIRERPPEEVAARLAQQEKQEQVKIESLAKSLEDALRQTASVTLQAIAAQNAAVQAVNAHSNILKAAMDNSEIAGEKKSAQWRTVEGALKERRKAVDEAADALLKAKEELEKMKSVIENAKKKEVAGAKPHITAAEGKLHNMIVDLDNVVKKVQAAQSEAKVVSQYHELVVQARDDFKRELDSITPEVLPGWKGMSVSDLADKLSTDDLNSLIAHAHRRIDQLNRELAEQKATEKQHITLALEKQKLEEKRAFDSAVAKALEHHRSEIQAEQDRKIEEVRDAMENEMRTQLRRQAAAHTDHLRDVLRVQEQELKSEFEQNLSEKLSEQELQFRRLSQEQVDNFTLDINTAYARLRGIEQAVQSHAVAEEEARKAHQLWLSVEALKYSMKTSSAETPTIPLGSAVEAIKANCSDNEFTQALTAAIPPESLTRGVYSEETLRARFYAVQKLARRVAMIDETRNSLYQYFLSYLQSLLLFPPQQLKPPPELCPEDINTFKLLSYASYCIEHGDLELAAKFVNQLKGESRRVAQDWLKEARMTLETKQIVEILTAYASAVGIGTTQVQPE
Sequence of UniProt P49006 (P49006 whole entry, looked up): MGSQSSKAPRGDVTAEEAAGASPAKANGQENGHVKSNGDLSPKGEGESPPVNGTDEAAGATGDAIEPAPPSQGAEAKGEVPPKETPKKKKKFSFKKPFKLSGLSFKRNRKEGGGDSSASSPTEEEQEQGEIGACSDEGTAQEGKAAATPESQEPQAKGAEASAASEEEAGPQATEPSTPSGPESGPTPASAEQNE
Sequence of UniProt Q9UBF1 (Q9UBF1 whole entry, looked up): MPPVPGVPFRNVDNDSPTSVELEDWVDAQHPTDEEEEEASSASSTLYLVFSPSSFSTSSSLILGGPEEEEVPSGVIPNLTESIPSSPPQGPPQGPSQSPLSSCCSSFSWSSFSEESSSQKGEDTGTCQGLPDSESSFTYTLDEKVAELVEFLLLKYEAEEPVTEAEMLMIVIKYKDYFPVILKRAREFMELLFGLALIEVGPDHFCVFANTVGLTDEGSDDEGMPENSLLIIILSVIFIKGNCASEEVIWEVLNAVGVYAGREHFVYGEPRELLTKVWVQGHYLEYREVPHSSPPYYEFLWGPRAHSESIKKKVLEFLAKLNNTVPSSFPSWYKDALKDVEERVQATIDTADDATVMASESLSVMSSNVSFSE
Sequence of UniProt P14174 (P14174 whole entry, looked up): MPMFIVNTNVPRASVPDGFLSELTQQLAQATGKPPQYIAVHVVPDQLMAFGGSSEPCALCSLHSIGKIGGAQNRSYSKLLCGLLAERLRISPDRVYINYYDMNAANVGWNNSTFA
Sequence of UniProt Q5XKP0 (Q5XKP0 whole entry, looked up): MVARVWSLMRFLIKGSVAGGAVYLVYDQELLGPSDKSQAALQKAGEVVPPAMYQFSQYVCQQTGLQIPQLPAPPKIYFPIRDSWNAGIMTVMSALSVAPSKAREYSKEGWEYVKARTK

log2 fold change, inactive:
IMMT isoform 2 (UniProt Q16891) -0.066, KTN1 (UniProt Q86UP2) 0.06, MAGEC2 (UniProt Q9UBF1) 0.057, IKZF1 (UniProt Q13422) -0.202, MAPKAPK5 (UniProt Q8IW41) -0.044, IWS1 (UniProt Q96ST2) 0.054, MIER1 isoform 12 (UniProt Q8N108) -0.017, KIAA1324L (UniProt A8MWY0) -0.014, MIEF1 (UniProt Q9NQG6) 0.006, KPNA1 (UniProt P52294) 0.088, MARCKSL1 (UniProt P49006) -0.115, MIF (UniProt P14174) 0.036, IRF3 (UniProt Q14653) -0.044, MAST4 (UniProt O15021) -0.053, ME2 (UniProt P23368) 0.186

The targets below were run with O=C1NC(=O)C(c2cnc3ccccn23)=C1c1cn2c3c(cc(F)cc13)CN(C(=O)N1CCCCC1)CC2 in the same assay as above.
How it was run: as §1

log2 fold change, inactive:
LMNA (UniProt P02545) -0.075, MAP4 (UniProt E7EVA0) 0.106, LMBRD1 (UniProt Q9NUN5) -0.003, MFSD11 (UniProt O43934) -0.04, KLHL18 (UniProt O94889) -0.014, L2HGDH (UniProt Q9H9P8) -0.053, INPP1 (UniProt P49441) 0.023, MAPKAPK2 (UniProt P49137) -0.128, LRRFIP1 (UniProt Q32MZ4) 0.01, LTN1 isoform 3 (UniProt O94822) 0.037, MARK3 (UniProt P27448) -0.017, MICOS13 (UniProt Q5XKP0) -0.106, MAP1LC3B2 (UniProt A6NCE7) -0.001, MFSD1 isoform 6 (UniProt Q9H3U5) 0.067, KPNA6 (UniProt O60684) 0.067, LPIN1 isoform 7 (UniProt Q14693) -0.098, LAMP2 (UniProt P13473) 0.065, MCCC2 (UniProt Q9HCC0) 0.006, MED17 (UniProt Q9NVC6) 0.112, IPO9 (UniProt Q96P70) 0.048, KCTD2 (UniProt Q14681) -0.121, MCL1 (UniProt Q07820) -0.112, ILK (UniProt Q13418) -0.036, IMMT isoform 2 (UniProt Q16891) 0.064, KTN1 (UniProt Q86UP2) 0.148, MAGEC2 (UniProt Q9UBF1) 0.089, IKZF1 (UniProt Q13422) 0.004, MAPKAPK5 (UniProt Q8IW41) -0.078, IWS1 (UniProt Q96ST2) -0.032, MIER1 isoform 12 (UniProt Q8N108) -0.066, KIAA1324L (UniProt A8MWY0) -0.013, MIEF1 (UniProt Q9NQG6) 0.031, KPNA1 (UniProt P52294) 0.064, MARCKSL1 (UniProt P49006) -0.035, MIF (UniProt P14174) -0.196, IRF3 (UniProt Q14653) -0.047, MAST4 (UniProt O15021) 0.051, ME2 (UniProt P23368) -0.017

These targets were tested with c1cc(OCCN2CCCCC2)cc(-c2n[nH]c3ccc(-c4nnc[nH]4)cc23)c1 in the same assay as above.
How it was run: as §1

log2 fold change, inactive:
LMNA (UniProt P02545) -0.068, MAP4 (UniProt E7EVA0) -0.075, LMBRD1 (UniProt Q9NUN5) 0.049, MFSD11 (UniProt O43934) 0.063, KLHL18 (UniProt O94889) -0.022, L2HGDH (UniProt Q9H9P8) 0.029, INPP1 (UniProt P49441) -0.039, MAPKAPK2 (UniProt P49137) -0.006, LRRFIP1 (UniProt Q32MZ4) -0.013, LTN1 isoform 3 (UniProt O94822) -0.045, MARK3 (UniProt P27448) -0.317, MICOS13 (UniProt Q5XKP0) 0.025, MAP1LC3B2 (UniProt A6NCE7) -0.103, MFSD1 isoform 6 (UniProt Q9H3U5) 0.043, KPNA6 (UniProt O60684) -0.159, LPIN1 isoform 7 (UniProt Q14693) -0.048, LAMP2 (UniProt P13473) -0.11, MCCC2 (UniProt Q9HCC0) -0.024, MED17 (UniProt Q9NVC6) 0.126, IPO9 (UniProt Q96P70) -0.035, KCTD2 (UniProt Q14681) -0.204, MCL1 (UniProt Q07820) 0.142, ILK (UniProt Q13418) -0.048, IMMT isoform 2 (UniProt Q16891) 0.008, KTN1 (UniProt Q86UP2) -0.189, MAGEC2 (UniProt Q9UBF1) -0.09, IKZF1 (UniProt Q13422) -0.061, MAPKAPK5 (UniProt Q8IW41) 0.213, IWS1 (UniProt Q96ST2) 0, MIER1 isoform 12 (UniProt Q8N108) -0.061, KIAA1324L (UniProt A8MWY0) -0.094, MIEF1 (UniProt Q9NQG6) -0.01, KPNA1 (UniProt P52294) -0.037, MARCKSL1 (UniProt P49006) 0.089, MIF (UniProt P14174) 0.063, IRF3 (UniProt Q14653) -0.028, MAST4 (UniProt O15021) -0.151, ME2 (UniProt P23368) -0.093
